Mito fusion act = qHTS Assay for Small Molecule Inhibitors of Mitochondrial Division or Activators of Mitochondrial Fusion | S. cerevisiae fusion-defective mutant growth rescue, CellTiterGlo 48 h | Potency, µM (doses to about 46.1 µM), for inactives: at the highest dose growth rescue (activation), hits mostly activators | 0.23% of 320,000 active; further: % of control where 0% means no effect; nearly all actives have a fitted effect of over 45% in size
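Compounds are tested for their ability to restore growth of mitochondrial fusion-defective yeast strains at non-permissive 37C in YPEG medium over 48 hours. Viability is quantified by luciferase luminescence.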
aSyn yeast inh = qHTS of alpha-syn Inhibitors; Yeast expressing alpha-synuclein, growth rescue, BacTiter-Glo, 24 h; Potency, µM (titrated, usually from 46.1 µM), without a hit: at the highest dose growth rescue (activation), usual class: activators; 0.14% of 370,000 active; AID 652106, 2013; further: % of control where 0% means no effect; nearly all actives have a fitted effect of over 65% in size
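Screening used galactose-induced yeast with toxic alpha-synuclein levels, exposed to compound for 24 hr at 30 deg C. Cell growth, read with BacTiter-Glo luminescence, gave the measured signal.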
Abeta yeast res = qHTS for compounds that reverse cellular toxicity of Amyloid beta (A-beta) peptide in yeast: Primary Screen | 0.063% of 410,000 active | yeast expressing A-beta42, growth rescue, OD600, 48 h; response scale: 0% DMSO, 100% iron-clioquinol control | Potency, µM (top dose mostly 46.1 µM), most hits filed as activators; further: nearly all actives have a fitted effect of over 55% in size
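Growth rescue measured by 600 nm absorbance after 48 h yeast culture at 30 C with compound. Values normalized between DMSO and an equimolar ferric chloride plus clioquinol control.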
TDP43 rescue = qHTS of TDP-43 Inhibitors; TDP-43 expressing yeast growth rescue, BacTiter-Glo, 24 h; Potency, µM (top dose mostly 46.1 µM), without a hit: at the top dose growth rescue (activation), hits mostly activators; 1.8% of 410,000 active; AID 652104, 2013; further: % of control where 0% means no effect; nearly all actives have a fitted effect of over 50% in size
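Readout is BacTiter-Glo luminescence of cell growth, so inhibitors register as activators. TDP-43-expressing yeast at OD600=0.02 in galactose medium, after raffinose pregrowth to mid-log, were incubated with compound for 24 hr at 30 deg C.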
FUS suppressor = qHTS for Suppressors of FUS Proteinopathy: Primary screen using FUS-linked yeast assay. S. cerevisiae FUS-expressing, growth rescue, OD600, 24 h. Potency, µM (titrated, usually from 76.6 µM), usual class: activators. 0.24% of 390,000 active;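 further: plate controls were DMSO vehicle for no effect and reference control for full effect; nearly all actives have a fitted effect of over 55% in size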
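Quantitative HTS measuring growth restoration of FUS-toxic yeast. Galactose-induced cells (OD 0.005) were exposed 24hr at 30C to compounds at several concentrations, then absorbance at 600 nm was recorded.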
Starred values were filed as active, the others as inactive; i = inactive; ? = inconclusive; nt = no result given; [ ] = another dose, or the depositor's remark. Only some compounds are listed: those with a hit (about 2.2% of all), similar ones and a draw of the others. The call rests on the fitted dose curve; in most records, active means well fitted curve in the direction sought with a large enough effect; inconclusive means small, poorly fitted or top-dose-only effect, or another doubt; inactive means no such curve, though single readings can be large; an effect the other way counts as inactive or inconclusive. Potency means the concentration at half of the fitted maximal effect.

SMILES	Mito fusion act	aSyn yeast inh	Abeta yeast res	TDP43 rescue	FUS suppressor
CC(=O)CC[C@H]1CC[C@]2(CCCN(S(=O)(=O)C3CCCCC3)C2)O1	nt	nt	nt	nt	i
COc1ccccc1C(=O)NNC(=O)C(=O)Nc1cccc(Cl)c1C	-50%	-52%	i	11µM*	i
Cc1cccc(C)c1NC(=O)c1nc(S(=O)(=O)Cc2ccccc2)ncc1Cl	-69%	19%	i	10µM*	i
CCN(CC)C(=O)Cn1cc([N+](=O)[O-])cc1[N+](=O)[O-]	nt	-1%	i	-10%	i
COc1ccc(CN2CN3CCc4ccccc4C3CS2(=O)=O)cc1 (stereo not given)	nt	nt	nt	nt	i
C=CCOC(=O)N[C@H](c1ccc(-c2ccccc2)cc1)[C@H](C)/C=C/CC(=O)OC	nt	nt	nt	nt	i
COc1ccc(C2C(C(=O)Nc3ccc(F)cc3F)CCC(=O)N2c2ccc(OC)cc2)cc1 (stereo not given)	nt	nt	nt	nt	i
Cc1sc2nc(-c3ccccn3)[nH]c(=O)c2c1-c1ccccc1	3%	?	i	18µM*	i
NC(=S)Cc1nc(-c2ccc(Cl)cc2)cs1	-10%	-27%	6.3µM*	?	i
O=C(C1CCN(S(=O)(=O)c2ccc3ccccc3c2)CC1)N1CCN(c2ncccn2)CC1	28%	7%	i	20µM*	i
CCC(=O)N1CCc2cc(Br)c(S(=O)(=O)N3CCC(C(=O)NCCCOC(C)C)CC3)cc21	nt	nt	nt	nt	i
CCOC(=O)n1c(=O)oc2ccc(Cl)cc21	0%	1%	i	10µM*	i
CCc1ccc(C2=NN(c3ccc(S(N)(=O)=O)cc3)C(c3ccc(F)cc3)C2)cc1 (stereo not given)	-30%	14%	?	14µM*	nt
Cc1ccc(NC(=O)/C=C\C(=O)O)c([N+](=O)[O-])c1	-2%	-6%	i	?	nt
Cc1cc(O)c(NC(=O)c2cc([N+](=O)[O-])ccc2Cl)cc1C	?	-3%	i	14µM*	i
O=C(/C=C/c1ccccc1)NC(=S)NNC(=O)Cc1cccs1	-9%	20µM*	?	11µM*	i
Cc1cccc(N2CCN(C(=O)c3c(C)oc4ncnc(N5CCCCC5)c34)CC2)c1C	nt	nt	i	35µM*	i
Cc1ccc(NC(=O)C(C)OC(=O)c2ccc(NC(=O)CC#N)cc2)cc1S(=O)(=O)N1CCOCC1 (stereo not given)	-1%	-3%	i	-3%	14µM*
N#Cc1c(N)nc2c(c1-c1ccc3c(c1)OCO3)CCc1ccccc1-2	?	8%	i	32µM*	i
Cc1nn(C)c(C)c1/C=C/C(=O)O	0%	8%	i	17%	i
Cc1ccc(NC(=O)N2CCCC(c3nc(-c4ccc(F)cc4)no3)C2)cc1 (stereo not given)	23%	6%	i	35µM*	i
O=C(O)CC1(CC(=O)Nc2ccc(Cl)cc2C(=O)c2ccccc2)CCCC1	7%	12%	nt	2%	i
CN1CC=C(c2ccccc2)N(c2ccc(Cl)cc2)C1=O	nt	nt	nt	nt	i
COCCCNc1nc2ccccc2nc1NS(=O)(=O)c1ccc(Cl)cc1	14µM*	-22%	i	-10%	i
Nc1nc(=O)n(C2CC(O)C(CO)O2)cc1Cl (stereo not given)	nt	-1%	i	20%	i
SMILES	Mito fusion act	aSyn yeast inh	Abeta yeast res	TDP43 rescue	FUS suppressor
COC(=O)c1cccc(Cn2ccc3ccc(-c4ccc5ccn(C(=O)c6ccccc6OC)c5c4)cc32)c1	nt	nt	nt	nt	i
COc1ccc(OC)c(C(=O)CSc2nnc(SCc3cccc4ccccc34)s2)c1	nt	nt	nt	nt	i
CCC(C)CNC(=O)CN1C(=O)C2CCCCN2C(=O)c2ccccc21 (stereo not given)	nt	nt	nt	nt	i
COc1ccc(C=O)cc1COc1ccc([N+](=O)[O-])c(C)c1	11%	23%	i	?	i
COC(=O)c1c(NC(=O)C2(C)Cc3ccccc3C(=O)O2)sc2c1CCCC2 (stereo not given)	-3%	16%	i	-26%	4µM*
CCC(=O)c1ccc(OCc2ccccc2)c(OC)c1	29%	10%	i	11µM*	i
O=C(Cn1cc(SCc2ccc(C(F)(F)F)cc2)c2ccccc21)N1CCCC1	nt	nt	i	35µM*	?
Cc1c(Cl)cccc1NC(=O)c1ccc2c(c1)nnn2C1CCCC1	nt	nt	i	-8%	i
CCOC(=O)c1csc(NC(=O)C2CCCN(S(=O)(=O)c3cccs3)C2)n1 (stereo not given)	nt	nt	nt	nt	i
COc1ccc(C(=O)NCC(=O)OCC(=O)c2ccc3ccccc3c2)cc1	nt	5%	nt	nt	nt
N#Cc1ccncc1Sc1ccc(Cl)cc1	15%	22%	i	18µM*	i
Cc1ccccc1Sc1ncccc1[N+](=O)[O-]	nt	3%	i	13µM*	i
O=C(COc1ccccc1C(=O)Nc1ccccc1)Nc1ccc(-c2ccccc2)cc1	nt	2%	nt	nt	nt
C=CCN1C(=O)[C@@H](CC(=O)NCc2cccc3ccccc23)[C@]2(C(=O)OC)CCCCC=C12	nt	nt	nt	nt	i
COc1cccc(N2CCN(C(=O)C3CCN(S(=O)(=O)c4ccc5c(c4)CC(C)N5C(C)=O)CC3)CC2)c1 (stereo not given)	0%	7%	nt	19%	14µM*
CC(=O)c1cccc(NC(=O)C2C3C=CC(C3)C2C(=O)O)c1 (stereo not given)	-4%	-5%	i	-10%	i
O=S(=O)(CC1NCc2ccccc21)NCCc1ccccc1 (stereo not given)	nt	nt	nt	nt	i
O=C(O)/C=C/c1ccccc1Oc1ccccc1	9%	30%	i	18µM*	i
C[C@H]1C2CC(OC(=O)Nc3ccc(F)cc3)C(C2)[C@H]2CCCCN21 (stereo not given in full)	nt	nt	nt	nt	i
COc1ccc2c(c1)CC/C(=C/c1ccccn1)C2=O	-5%	4%	i	?	i
COc1cccc(-c2nc(CCl)cs2)c1OC	7%	1%	i	14µM*	i
CCOC(=O)C1CCN(C(=O)C(Cc2ccc3c(c2)OCO3)NC(C)=O)CC1 (stereo not given)	nt	nt	nt	nt	i
CC12CCC(=O)N1C(C(=O)Nc1cccc(F)c1)CS2 (stereo not given)	-1%	-6%	i	10%	i
O=C(O)CC(CC(=O)O)c1ccc2c(c1)OCO2	nt	0%	nt	nt	nt
CCCn1nnc(NC(=O)c2ccc(-c3cccc(Cl)c3)o2)n1	1%	6%	i	13µM*	i
SMILES	Mito fusion act	aSyn yeast inh	Abeta yeast res	TDP43 rescue	FUS suppressor
CC(=O)Nc1ccc(NC(=O)Cc2sc(-c3cccnc3)nc2-c2ccc(C)cc2)cc1	3%	-1%	i	2%	28µM*
COc1ccc(NC(=O)C2CC(c3ccccc3Cl)=NO2)cc1 (stereo not given)	1%	12%	i	11µM*	i
Cc1nc2ccccc2cc1OCc1ccc(Cl)cc1	16%	-17%	i	?	i
CCCCNS(=O)(=O)CC1NCc2ccc(C)cc21 (stereo not given)	nt	nt	nt	nt	i
CCCCNC(=O)C1(C(=O)C2CC2)CC(C(=O)OCC)=NO1 (stereo not given)	nt	nt	nt	nt	i
CCC(=O)N1CCc2cc(CNS(=O)(=O)c3ccc(CC(C)C)cc3)ccc21	nt	nt	i	?	i
